In PubChem BioAssay (NCATS):
Inconclusive results are not listed. Activity calls are given as the source filed them. Calls come from the whole dose curve; as a rule, active = well fitted inhibition curve with a large enough effect; inconclusive = small, poorly fitted or top-dose-only effect; inactive = flat fitted curve, though single readings scatter.

Tests used:
Assay in all cases: qHTS profiling for inhibitors of Plasmodium falciparum proliferation (AID 504749); note: nearly all actives have a fitted effect of over 60% in size
Settings in all cases: P. falciparum in erythrocytes, SYBR Green DNA, 72 h; series mostly up to 28.7 µM
DIV30 = system: DIV30
Summary of the method: (§1)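 SYBR Green fluorescence (ex 485 nm, em 535 nm) reports parasite DNA after 72 h compound exposure of infected red cells at 0.3% parasitemia, 2.5% hematocrit; signal normalized to 0.29 uM artemisinin and vehicle wells.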

Dd2 = system: Dd2
Summary of the method: as §1

ECU = system: ECU
Summary of the method: as §1

FAB9 = system: FAB9
Summary of the method: as §1

GB4 = system: GB4
Summary of the method: as §1

HB3 = system: HB3
Summary of the method: as §1

ICS = system: ICS
Summary of the method: as §1

JCK = system: JCK
Summary of the method: as §1

N140 = system: N140
Summary of the method: as §1

P93_24 = system: P93_24
Summary of the method: as §1

P94_40 = system: P94_40
Summary of the method: as §1

PAD = system: PAD
Summary of the method: as §1

PC15 = system: PC15
Summary of the method: as §1

PC26 = system: PC26
Summary of the method: as §1

PC49 = system: PC49
Summary of the method: as §1

SC27B = system: SC27B
Summary of the method: as §1

TAB109 = system: TAB109
Summary of the method: as §1

TAB113 = system: TAB113
Summary of the method: as §1

TAB165 = system: TAB165
Summary of the method: as §1

W2 = system: W2
Summary of the method: as §1

Measured: Potency

CC(C)[C@@H](N)C(=O)O
not listed: W2
inactive: all other assays above

O=S(=O)(O)CCCS(=O)(=O)O
inactive: all assays above

COC(=O)[C@@H](N)CS
not listed: W2
inactive: all other assays above

COC(=O)C(CN)c1c[nH]c2ccc(OC)cc12 (stereo not drawn)
inactive: all assays above

C=Cc1ccc(S(=O)(=O)O)cc1
inactive: all assays above

CC12CCC(C1)C(C)(C)C2=O (stereo not drawn)
inactive: all assays above

Cc1ncc(COP(=O)(O)O)c(CN)c1O
not listed: W2
inactive: all other assays above

O=P(O)(O)OP(=O)(O)OP(=O)(O)O
not listed: W2
inactive: all other assays above

O=C(O)C1=C(CSc2nnnn2CS(=O)(=O)O)CS[C@@H]2[C@H](NC(=O)[C@H](O)c3ccccc3)C(=O)N12
inactive: all assays above

CC(CNC(=O)c1cccnc1)NC(=O)c1cccnc1 (stereo not drawn)
inactive: all assays above

c1ccc2c(c1)OCC(CN1CCCCC1)O2 (stereo not drawn)
not listed: W2
inactive: all other assays above

CNC(=O)OCc1cccc(COC(=O)NC)n1
inactive: all assays above

CCCCC[C@H](O)/C=C/[C@H]1[C@H](O)CC(=O)[C@@H]1C/C=C\CCCC(=O)O
not listed: W2
inactive: all other assays above

CN(Cc1ccccc1)Cc1ccccc1
not listed: W2
inactive: all other assays above

S=C=Nc1ccc(N=C=S)cc1
not listed: W2
inactive: all other assays above

COC(=O)c1ccccc1O
not listed: W2
inactive: all other assays above

CCN(CC)C(=S)S
not listed: W2
inactive: all other assays above

CCCCCCCCCC(=O)NO
not listed: W2
inactive: all other assays above

CCOC(C)OCC
inactive: all assays above

NCCN
inactive: all assays above

O=C(O)c1ccc(NC(=O)[C@H](Cc2ccc(O)cc2)NC(=O)c2ccccc2)cc1
not listed: W2
inactive: all other assays above

O=C(NCCNCC(O)COc1ccc(O)cc1)N1CCOCC1 (stereo not drawn)
not listed: W2
inactive: all other assays above

FC(F)OC(Cl)C(F)(F)F (stereo not drawn)
inactive: all assays above

F[Si-2](F)(F)(F)(F)F
not listed: W2
inactive: all other assays above

CCCCCCCCCCCCCCCCCC[N+](C)(C)CCC[Si](OC)(OC)OC
not listed: W2
inactive: all other assays above

CC/C=C\C/C=C\C/C=C\C/C=C\C/C=C\CCCC(=O)O
not listed: W2
inactive: all other assays above

CCCCCCCCCCCC(=O)OCC(O)CO (stereo not drawn)
inactive: all assays above

O=C(CCCCCCCCCCCCC1CCCC1)Nc1ccc(S(=O)(=O)c2ccc(NC(=O)CCCCCCCCCCCCC3CCCC3)cc2)cc1
inactive: all assays above

CCCCC
not listed: W2
inactive: all other assays above
